# TGFb inhibitor = blocks TGF-b signaling | Potency, µM (titrated, usually from 46.1 µM), without a hit: top-dose activity, negative = inhibition, usual class: inhibitors | AID 588855 | HepG2 CAGA-GFP TGF-b/SMAD3 reporter, GFP fluorescence, 18 h; TGF-beta stimulated, 500 pg/mL final | 1.2% of 410,000 active; note: potency is the fitted concentration of half-maximal effect; % is set by controls: 0 for no effect and ±100 for the full control effect; nearly all actives have a fitted effect of over 65% in size
#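 Cell-based qHTS in HEPG2 carrying a CAGA-GFP Smad reporter; compounds added before 500 pg/mL final TGF-beta, 18 h incubation at 37 degrees C, GFP fluorescence quantified per cell by imaging cytometry.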
# ATXN2 expr inh = inhibitors of ATXN2 expression | HEK-293 ATXN2-luciferase reporter, luminescence, 24 h | Potency, µM (doses to about 57 µM), inactives show at the top dose activity change, negative = inhibition, usual class: inhibitors | 0.72% of 360,000 active | AID 1745845; note: potency is the fitted concentration of half-maximal effect; % is set by controls: 0 for no effect and ±100 for the full control effect; nearly all actives have a fitted effect of over 55% in size
#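 qHTS (up to 57 uM final) was run with 24 h compound exposure of reporter cells at 37 °C. Each well was multiplexed: SteadyGlo luminescence measured ATXN2-luciferase expression after a fluorogenic Gly-Phe-AFC viability readout (25 uM final).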
# DRD3 antagonist = D3 dopamine receptor (human) antagonism | AID 652054 | max response, negative = inhibition, % | P35462 | 2.5% of 360,000 active | D3R cells, DiscoveRx beta-arrestin luminescence, antagonist mode; stronger effect = lower value; in the data active = max response below about -50%; inconclusive = no clear call, values can overlap the other calls; note: % is set by controls: 0 for no effect and ±100 for the full control effect
# Target sequence (P35462 whole entry, looked up): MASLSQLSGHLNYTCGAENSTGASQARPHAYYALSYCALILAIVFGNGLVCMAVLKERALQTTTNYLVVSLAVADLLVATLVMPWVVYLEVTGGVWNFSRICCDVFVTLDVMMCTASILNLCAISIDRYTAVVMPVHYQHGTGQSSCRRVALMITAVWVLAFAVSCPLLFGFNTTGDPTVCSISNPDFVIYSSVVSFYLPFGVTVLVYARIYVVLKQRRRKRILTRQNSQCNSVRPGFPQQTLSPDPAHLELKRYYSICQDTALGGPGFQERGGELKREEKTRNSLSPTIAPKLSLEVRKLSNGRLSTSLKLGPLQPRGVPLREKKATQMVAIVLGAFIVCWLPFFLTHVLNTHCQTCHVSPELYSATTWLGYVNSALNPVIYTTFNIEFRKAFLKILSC
#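 Cells plated overnight at 1500 cells/well, then exposed to library compounds with dopamine controls for 90 minutes at 37 degrees C. DiscoveRx reagent added for 30–60 minutes at room temperature; luminescence read, quantitative HTS format.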
# DRD3 agonist = D3 dopamine receptor (human) agonism; P35462; D3R DiscoveRx beta-arrestin cells, luminescence, 90 min; max activation, %; 0.58% of 410,000 active; in the data active = max activation above about 30%; note: 0% is about no effect
#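 Agonist-mode cell screen: cells plated at 1500/well and incubated overnight at 37 °C, then exposed to library compounds for 90 min at 37 °C. Detection reagent was added for 30–60 min at room temperature, and luminescence was read.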
# HepG2 viability = HepG2 cytotoxicity, counter-screen for TGF-b inhibitors; Potency, µM (titrated, usually from 46.1 µM), for the others: top-dose activity change, negative = cytotoxicity, hits mostly cytotoxic; 0.76% of 410,000 active; HepG2 CAGA-GFP viability, ATP luminescence, 18 h; note: potency is the fitted concentration of half-maximal effect
#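 HepG2 CAGA-GFP cells (1000/well, DMEM with 1% FBS) received compound, then TGF-beta at 500 pg/mL final, and were incubated 18 hours at 37 degrees C. Viability was read by CellTiter-Glo luminescence. Media-only wells were set as complete cell-killing and DMSO as no toxicity.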
# ATXN viability = viability counter-screen for ATXN expression inhibitors; Potency, µM (series often up to 56.7 µM), most hits filed as cytotoxic; 0.49% of 400,000 active; S2 cells (HEK-293 line with an ATXN2-luciferase reporter) viability, CellTiter-Fluor protease fluorescence, 24 h; AID 651635; note: potency is the fitted concentration of half-maximal effect; nearly all actives have a fitted effect of over 40% in size
# The depositor's hits bear a star; i = inactive; ? = inconclusive; . = no result shown. Compounds with a hit are over-represented: about 4.7% of the library has one in this group of screens. Unless noted, calls come from the whole dose curve; as a rule, active = well fitted curve in the direction sought with a large enough effect; inconclusive = small, poorly fitted or top-dose-only effect, or another doubt; inactive = no such curve, though single readings can be large; an effect the other way counts as inactive or inconclusive.
SMILES,TGFb inhibitor,ATXN2 expr inh,DRD3 antagonist,DRD3 agonist,HepG2 viability,ATXN viability
Cc1cccc(NC(=O)c2oc3ccc(S(=O)(=O)N4CCOCC4)cc3c2C)c1C,20%,-25%,51,41*,-60%,i
Cc1nc(-c2ccc(S(=O)(=O)N3CCN(C4c5ccccc5-c5ccccc54)CC3)s2)cs1,1%,-13%,-6,-10,5%,i
CN1CCc2c(sc(NC(=O)CSc3ccccc3)c2-c2nc3ccccc3s2)C1,252%,.,.,-24,-46%,.
Cc1cc(C)cc(NC(=O)CC(C)n2nc(C)cc2C)c1 (stereo unspecified),23%,-11%,.,8,-19%,i
C[C@H](O)[C@@H]1CN2CCc3c([nH]c4ccc(-c5ccc6c(c5)OCO6)cc34)[C@@H]2C[C@@H]1N(C)C(=O)Nc1cc(Cl)cc(Cl)c1,?,20µM*,-25,-10,-95%,16µM*
COc1ccc(OC)c(CN2CCN(c3ccccc3OC)CC2)c1,-11%,-2%,-92*,-55,-4%,i
COC(=O)[C@@H]1CCCN1C(=O)c1cnn(-c2nccc(-c3cc(C)sc3C)n2)c1C1CC1,.,.,.,.,.,i
CCN1CCc2c(sc(-n3cccc3)c2C(CCC(C)C)NC(=O)NCCC(=O)OC)C1 (stereo unspecified),?,.,.,-18,-33%,.
COC(=O)c1cc(C(=O)OC)n(Cc2ccc(F)cc2)c1C,8%,10%,-12,-9,-5%,i
Cc1[nH]c2c(F)cccc2c1CC(=O)NCCN1Cc2ccccc2OC(C)C1 (stereo unspecified),.,.,.,.,.,i
CN(CCO)CC(O)CN(c1ccccc1)c1ccccc1 (stereo unspecified),-5%,.,-51*,0,-7%,i
CC(=O)c1nc(N2C(=O)CC(Cc3cccc(C)c3)C2=O)sc1C (stereo unspecified),-10%,-7%,-55*,8,2%,i
O=C(CSc1nc2[nH]ncc2c(=O)[nH]1)NCCc1ccccc1,4%,.,16,1,1%,i
COc1ccc(NC(=O)CSc2oc(-c3cccs3)nc2S(=O)(=O)c2ccc(Br)cc2)c(OC)c1,2%,5%,.,0,4%,?
CCC(=O)N1CCc2cc(Br)cc(S(=O)(=O)N3CCCC(C(=O)N(C)c4ccc(Br)cc4)C3)c21 (stereo unspecified),?,2%,.,-3,-11%,i
COC(=O)c1ccc(C)c(NS(=O)(=O)c2ccc(OC)c(OC)c2)c1,-6%,-5%,-70*,-7,-18%,i
CC(C)(C)C1C/C(=C/c2ccccn2)C(=O)/C(=C/c2ccccn2)C1 (stereo unspecified),0.89µM*,1.4µM*,-53*,-9,-24%,1.8µM*
CSc1ccc(CN2CCC(C)(Oc3ccccc3)C2)cc1 (stereo unspecified),24%,-17%,-97*,-11,-24%,i
O=C(Nc1ccc(F)c(Cl)c1)C1Cc2c(-c3ccco3)ccnc2O1 (stereo unspecified),13µM*,?,32,4,-7%,i
COCC1CCCN(Cc2ccc3c(c2)CN(C(=O)c2cccnc2OC)CCO3)C1 (stereo unspecified),.,.,.,.,.,i
Cc1ccccc1-c1cnc(C(O)c2c(C)cccc2C)[nH]1 (stereo unspecified),1%,-2%,-52*,-15,-48%,i
CN(CCOc1ccccc1)CC(=O)Nc1ccc([N+](=O)[O-])cc1Cl,11µM*,-10%,-2,-14,-82%,i
COc1cccc(C(c2nnnn2C(C)(C)C)N2CCN(C/C=C/c3ccccc3)CC2)c1OC (stereo unspecified),?,-32%,-102*,-21,-4%,?
COc1cc(=O)n2c(c1C(=O)NCc1nonc1C)CCN(Cc1c[nH]c3ccccc13)CC2,.,.,.,.,.,i
COc1ccc(N2CCN(CCCNC(=O)Cn3c(=O)c4cccn4c4cccnc43)CC2)cc1,4%,.,?,-6,-50%,?
SMILES,TGFb inhibitor,ATXN2 expr inh,DRD3 antagonist,DRD3 agonist,HepG2 viability,ATXN viability
O=C(O)c1ccc(-c2ccc(/C=N/Nc3ccc([N+](=O)[O-])cc3)o2)cc1,31%,8%,?,-6,-24%,i
CCN(CC)CCCNC(=O)C1CCN(C(=O)c2cc3sccc3n2Cc2ccc(F)cc2)CC1,?,6%,0,-22,-27%,i
COc1ccc(Br)cc1/C=N/Nc1cccc(C(=O)O)c1,-5%,80%,10,-3,3%,i
FC(F)(F)c1cccc(N2CCN(CC3CC=CCC3)CC2)c1 (stereo unspecified),6%,-20%,-66*,-17,-6%,i
CCOC(=O)N1CCN(CC(=O)Nc2c(C(=O)OC)[nH]c3cccc(Cl)c23)CC1,6%,2%,?,40*,-10%,i
COc1cc(NS(=O)(=O)c2ccc(N)cc2)nc(C)n1,.,6%,.,-7,.,i

# From PubChem
